Calls of active or inactive are those of the source.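 The calls were made as follows, unless noted: active = mean inhibition over 43.08%, the solvent-only control mean plus 3 SD; inactive = the rest.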

The target in the first assay is Nuclear receptor coactivator 3 (Homo sapiens) (UniProt Q9Y6Q9). Briefly: SRC3 coactivator transcriptional activity inhibitors, confirmation, cell-based, luminescence, quadruplicate (AID 588792).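 Also: 0% = DMSO treated cells and 100% = gossypol at 36 µM.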 As to conditions: HEK293 GAL4-SRC3 luciferase reporter, at 3.6 µM, stronger effect = higher value. Background: Reporter assays use an easily measured gene product as a stand-in for the process of interest.
Sequence of Nuclear receptor coactivator 3 (Homo sapiens) (Q9Y6Q9 whole entry, looked up, the tested form may be a part): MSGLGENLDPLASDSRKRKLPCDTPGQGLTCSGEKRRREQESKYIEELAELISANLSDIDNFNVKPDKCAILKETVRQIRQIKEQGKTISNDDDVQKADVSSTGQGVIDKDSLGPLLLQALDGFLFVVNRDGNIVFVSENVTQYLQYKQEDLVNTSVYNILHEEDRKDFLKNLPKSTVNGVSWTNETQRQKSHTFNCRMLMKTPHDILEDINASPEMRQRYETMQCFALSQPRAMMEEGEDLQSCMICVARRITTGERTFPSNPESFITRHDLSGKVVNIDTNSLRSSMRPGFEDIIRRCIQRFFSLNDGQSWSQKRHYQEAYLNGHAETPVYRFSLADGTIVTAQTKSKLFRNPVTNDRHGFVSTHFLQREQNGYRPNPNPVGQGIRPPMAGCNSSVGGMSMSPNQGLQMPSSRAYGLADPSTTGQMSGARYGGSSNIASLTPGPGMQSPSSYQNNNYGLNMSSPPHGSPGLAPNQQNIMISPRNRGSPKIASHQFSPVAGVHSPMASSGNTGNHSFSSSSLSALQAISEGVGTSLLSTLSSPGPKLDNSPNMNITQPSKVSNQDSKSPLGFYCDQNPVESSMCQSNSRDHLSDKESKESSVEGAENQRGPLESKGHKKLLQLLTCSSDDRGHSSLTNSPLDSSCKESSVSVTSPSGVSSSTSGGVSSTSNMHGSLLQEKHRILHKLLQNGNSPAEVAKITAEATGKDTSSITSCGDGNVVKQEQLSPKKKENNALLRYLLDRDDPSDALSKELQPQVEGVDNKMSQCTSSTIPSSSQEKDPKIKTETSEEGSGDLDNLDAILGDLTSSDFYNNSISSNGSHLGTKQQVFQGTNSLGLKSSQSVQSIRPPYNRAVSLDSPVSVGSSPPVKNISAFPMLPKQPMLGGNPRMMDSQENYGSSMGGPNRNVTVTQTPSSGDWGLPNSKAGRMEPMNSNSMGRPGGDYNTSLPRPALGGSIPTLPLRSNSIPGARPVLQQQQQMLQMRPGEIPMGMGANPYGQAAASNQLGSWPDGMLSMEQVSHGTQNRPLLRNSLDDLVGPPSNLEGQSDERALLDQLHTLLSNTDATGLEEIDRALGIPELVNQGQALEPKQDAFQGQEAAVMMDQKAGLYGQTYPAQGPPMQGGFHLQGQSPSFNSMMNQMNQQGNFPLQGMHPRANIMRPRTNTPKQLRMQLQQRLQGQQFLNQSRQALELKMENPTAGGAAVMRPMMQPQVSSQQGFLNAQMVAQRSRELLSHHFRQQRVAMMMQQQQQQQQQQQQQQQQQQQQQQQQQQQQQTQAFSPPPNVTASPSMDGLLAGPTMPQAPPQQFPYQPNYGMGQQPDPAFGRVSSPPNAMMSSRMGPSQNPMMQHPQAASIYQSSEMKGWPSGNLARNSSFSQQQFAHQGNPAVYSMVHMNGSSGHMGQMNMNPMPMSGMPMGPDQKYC
As usually defined, the inhibition is the relative decrease from the control value, in per cent. For the compound `COc1ccc(Nc2ccncc2[N+](=O)[O-])cc1`, the inhibition was 41.1% (inactive).

With `CCOC(=O)c1c2c(n(-c3ccc(OC)cc3)c1C)C(=O)C(=O)c1ccccc1-2`, the inhibition was 45.9% (active).

Regarding `CN1/C(=C\C(=O)C[n+]2ccc3ccccc3c2)C(C)(C)c2ccccc21`, the inhibition was 24.8% (inactive).

Take `Cn1nccc1C(=O)NC1CCCc2c1cnn2-c1ccc(C(C)(C)C)cc1` (stereo not given): the inhibition is 15% (inactive).

With `CCCCCCCCCCCCCCCCn1cc[n+](C)c1`, the inhibition was 5.39% (inactive).

Regarding `Cc1ccc(S(=O)(=O)/C(=C/Cl)NC(=O)c2ccccc2)cc1`, the inhibition was 26% (inactive).

Turning to `Cc1ccc(NC2=C(N3CCCCC3)C(=O)c3ccccc3C2=O)cc1`, the inhibition is -30.8% (inactive).

Take `Clc1ccc(C2=Nn3c(nnc3-c3n[nH]c4c3CCC4)SC2)cc1`: the inhibition is 28.4% (inactive).

As for `CC(=O)c1cn(CC(=O)Nc2ccc(C)cc2C)c2ccccc12`, the inhibition was 11.1% (inactive).

With `C=C1C(=O)[C@]23C[C@H]1CCC2[C@@]1(C)C(C[C@@H]3O)[C@](C)(C(=O)OC)CC[C@@H]1OC(C)=O` (stereo not given in full), the inhibition was 62.7% (active).

Take `CCCCCCCCCCCCCCCC[n+]1ccccc1`: the inhibition was 16.6% (inactive).

On to `CCOc1ccc(-n2c(-c3ccccc3)c[n+]3c2CCCCC3)cc1`, for which the inhibition is 28.7% (inactive).

Regarding `COC(=O)/C=C/C(=O)Nc1cccc(C(F)(F)F)c1`, the inhibition was 4.81% (inactive).

On to `Cc1ccccc1C(=O)N/N=C/c1ccc([N+](=O)[O-])s1`, for which the inhibition is 6.45% (inactive).

As to `Brc1ccc(C2=Nn3c(nnc3-c3n[nH]c4c3CCC4)SC2)cc1`, the inhibition was 26% (inactive).

In the case of `CCOc1ccc(Nc2cc(C)nc(-n3nc(C)cc3C)n2)cc1`, the inhibition is 32.9% (inactive).

Turning to `NS(=O)(=O)c1ccc(Sc2nc3ccccc3s2)c([N+](=O)[O-])c1`, the inhibition was 53.3% (active).

On to `CC(C)N(c1ccccc1)c1ccc(NC(=O)CCl)cc1`, for which the inhibition was 29.3% (inactive).

As for `O=C(Nc1sc2c(c1C(=O)O)CCCCC2)c1ccccc1`, the inhibition was -1.12% (inactive).

For `CC(=O)Nc1ccc(Oc2sc(C(=O)c3ccccc3)c(N)c2C#N)cc1`, the inhibition is 20.5% (inactive).

For the compound `C/C(=N\NC(N)=S)C12CC3CC(CC(C3)C1)C2`, the inhibition is 41.6% (inactive).

`CC[C@@H](C(=O)[C@@H](C)[C@@H](O)[C@H](C)CCc1ccc(C)c(O)c1C(=O)O)[C@H]1O[C@](CC)([C@H]2CC[C@](O)(CC)[C@H](C)O2)C[C@@H]1C`: the inhibition was 26.4% (inactive).

On to `O=C(OCC12CC3CC(CC(C3)C1)C2)c1ccc(NCc2cc(O)ccc2O)cc1`, for which the inhibition was 88.3% (active).

Turning to `c1ccc(CCNc2nc(-c3ccccn3)nc3ccccc23)cc1`, the inhibition is 22.7% (inactive).

With `CCCCCc1ccc(OCCCC[n+]2cccc(C)c2)c(CCCCC)c1`, the inhibition was 17.4% (inactive).

For `O=C(CCl)N(c1ccccc1)C1CCCCC1`, the inhibition was 30.5% (inactive).

For the compound `COc1cc(/C=C/C(=O)c2ccc(C)cc2)ccc1OCC#N`, the inhibition is 31.2% (inactive).

For the compound `O=S(=O)(NCC1CCCO1)c1ccc(-c2ccc(S(=O)(=O)NCC3CCCO3)cc2)cc1` (stereo not given), the inhibition is 9.93% (inactive).

With `COc1cc(/C=N/NC(N)=S)cc(Br)c1OCc1ccccc1F`, the inhibition was 54.7% (active).

In the case of `NC(=O)c1ccc(N2CCN(S(=O)(=O)c3cccs3)CC2)c([N+](=O)[O-])c1`, the inhibition was -7.6% (inactive).

For the compound `CCOc1ccc(-n2c(-c3ccc(Br)cc3)c[n+]3c2CCCCC3)cc1`, the inhibition is 26.1% (inactive).

For the compound `O=C(NCc1cccnc1)/C(=C\c1ccc(-c2cccc(Cl)c2)o1)S(=O)(=O)c1ccccc1`, the inhibition was 37.8% (inactive).

Consider `Cc1cc(C)c(S(=O)(=O)/N=C2\C=C(Nc3ccc(C(=O)O)cc3)C(=O)c3ccccc32)c(C)c1`, for which the inhibition is 12.8% (inactive).

Take `Nc1cc(Cc2ccccc2)ccc1O`: the inhibition was -9.82% (inactive).

With `CCOc1ccc(-c2c[n+]3c(n2-c2ccccc2)CCCCC3)cc1`, the inhibition is 28.4% (inactive).

As to `c1cnc2c(c1)ccc1cccnc12`, the inhibition is 42.2% (inactive).

Take `S=C(NCCCc1cnc[nH]1)NCCCN(Cc1ccc(Cl)cc1)c1ccc(Br)cn1`: the inhibition was 83.9% (active).

In the case of `N=c1c2c(n(Cc3ccccc3)c3c1CCC3)CCC2`, the inhibition was 19.5% (inactive).

For the compound `Cc1ccc2c(c1C)-c1c(ccc(C)c1C)C(=O)C2=O`, the inhibition is 58% (active).

Consider `COc1ccc(-n2c(-c3ccc(Br)cc3)c[n+]3c2CCc2ccccc2-3)cc1`, for which the inhibition is 32.4% (inactive).

The subject of a further assay is transactivating tegument protein VP16 (Human herpesvirus 1), Gal4-VP16 luciferase reporter. Briefly: VP16 transactivation inhibitors, counter-screen for SRC3 inhibitor project, cell-based, luminescence, high throughput (AID 588794; in the data active = inhibition above about 30%). The following applies: mammalian cells, VP16-driven luciferase reporter luminescence; at 3.6 µM; stronger effect = higher value.
For the compound `COc1ccc(Nc2ccncc2[N+](=O)[O-])cc1`, the inhibition is 27.4% (inactive).

Take `CCOC(=O)c1c2c(n(-c3ccc(OC)cc3)c1C)C(=O)C(=O)c1ccccc1-2`: the inhibition was 33.8% (active).

Turning to `CN1/C(=C\C(=O)C[n+]2ccc3ccccc3c2)C(C)(C)c2ccccc21`, the inhibition is 50.2% (active).

`Cn1nccc1C(=O)NC1CCCc2c1cnn2-c1ccc(C(C)(C)C)cc1` (stereo not given): the inhibition was 49.3% (active).

With `CCCCCCCCCCCCCCCCn1cc[n+](C)c1`, the inhibition was 31.6% (active).

Turning to `Cc1ccc(S(=O)(=O)/C(=C/Cl)NC(=O)c2ccccc2)cc1`, the inhibition was 26.9% (inactive).

As to `Cc1ccc(NC2=C(N3CCCCC3)C(=O)c3ccccc3C2=O)cc1`, the inhibition was -15% (inactive).

For the compound `Clc1ccc(C2=Nn3c(nnc3-c3n[nH]c4c3CCC4)SC2)cc1`, the inhibition was -31.7% (inactive).

In the case of `CC(=O)c1cn(CC(=O)Nc2ccc(C)cc2C)c2ccccc12`, the inhibition is 28.2% (inactive).

Turning to `C=C1C(=O)[C@]23C[C@H]1CCC2[C@@]1(C)C(C[C@@H]3O)[C@](C)(C(=O)OC)CC[C@@H]1OC(C)=O` (stereo not given in full), the inhibition was 44.9% (active).

On to `CCCCCCCCCCCCCCCC[n+]1ccccc1`, for which the inhibition was 25.1% (inactive).

Turning to `CCOc1ccc(-n2c(-c3ccccc3)c[n+]3c2CCCCC3)cc1`, the inhibition was 52.4% (active).

Regarding `COC(=O)/C=C/C(=O)Nc1cccc(C(F)(F)F)c1`, the inhibition was 6.7% (inactive).

As to `Cc1ccccc1C(=O)N/N=C/c1ccc([N+](=O)[O-])s1`, the inhibition was 8.35% (inactive).

For the compound `Brc1ccc(C2=Nn3c(nnc3-c3n[nH]c4c3CCC4)SC2)cc1`, the inhibition is -11.4% (inactive).

Turning to `CCOc1ccc(Nc2cc(C)nc(-n3nc(C)cc3C)n2)cc1`, the inhibition is 8.98% (inactive).

With `NS(=O)(=O)c1ccc(Sc2nc3ccccc3s2)c([N+](=O)[O-])c1`, the inhibition is 27.4% (inactive).

Regarding `CC(C)N(c1ccccc1)c1ccc(NC(=O)CCl)cc1`, the inhibition was -9.17% (inactive).

Consider `O=C(Nc1sc2c(c1C(=O)O)CCCCC2)c1ccccc1`, for which the inhibition was 24.2% (inactive).

`CC(=O)Nc1ccc(Oc2sc(C(=O)c3ccccc3)c(N)c2C#N)cc1`: the inhibition is -3.87% (inactive).

In the case of `C/C(=N\NC(N)=S)C12CC3CC(CC(C3)C1)C2`, the inhibition is 32.8% (active).

For `CC[C@@H](C(=O)[C@@H](C)[C@@H](O)[C@H](C)CCc1ccc(C)c(O)c1C(=O)O)[C@H]1O[C@](CC)([C@H]2CC[C@](O)(CC)[C@H](C)O2)C[C@@H]1C`, the inhibition is 58% (active).

Regarding `O=C(OCC12CC3CC(CC(C3)C1)C2)c1ccc(NCc2cc(O)ccc2O)cc1`, the inhibition is 47.5% (active).

For `c1ccc(CCNc2nc(-c3ccccn3)nc3ccccc23)cc1`, the inhibition is 41% (active).

As to `CCCCCc1ccc(OCCCC[n+]2cccc(C)c2)c(CCCCC)c1`, the inhibition is 39% (active).

In the case of `O=C(CCl)N(c1ccccc1)C1CCCCC1`, the inhibition was -7.5% (inactive).

Consider `COc1cc(/C=C/C(=O)c2ccc(C)cc2)ccc1OCC#N`, for which the inhibition is 41.2% (active).

As for `O=S(=O)(NCC1CCCO1)c1ccc(-c2ccc(S(=O)(=O)NCC3CCCO3)cc2)cc1` (stereo not given), the inhibition is 41.9% (active).

As to `COc1cc(/C=N/NC(N)=S)cc(Br)c1OCc1ccccc1F`, the inhibition was 14.2% (inactive).

With `NC(=O)c1ccc(N2CCN(S(=O)(=O)c3cccs3)CC2)c([N+](=O)[O-])c1`, the inhibition was 34.7% (active).

On to `CCOc1ccc(-n2c(-c3ccc(Br)cc3)c[n+]3c2CCCCC3)cc1`, for which the inhibition was 24.1% (inactive).

For the compound `O=C(NCc1cccnc1)/C(=C\c1ccc(-c2cccc(Cl)c2)o1)S(=O)(=O)c1ccccc1`, the inhibition is 13.6% (inactive).

Regarding `Cc1cc(C)c(S(=O)(=O)/N=C2\C=C(Nc3ccc(C(=O)O)cc3)C(=O)c3ccccc32)c(C)c1`, the inhibition is 11.8% (inactive).

Regarding `Nc1cc(Cc2ccccc2)ccc1O`, the inhibition was -12.4% (inactive).

Regarding `CCOc1ccc(-c2c[n+]3c(n2-c2ccccc2)CCCCC3)cc1`, the inhibition was 43.8% (active).

For `c1cnc2c(c1)ccc1cccnc12`, the inhibition is 31.6% (active).

As to `S=C(NCCCc1cnc[nH]1)NCCCN(Cc1ccc(Cl)cc1)c1ccc(Br)cn1`, the inhibition is 57.4% (active).

Regarding `N=c1c2c(n(Cc3ccccc3)c3c1CCC3)CCC2`, the inhibition was 44.1% (active).

Regarding `Cc1ccc2c(c1C)-c1c(ccc(C)c1C)C(=O)C2=O`, the inhibition was 34.3% (active).

In the case of `COc1ccc(-n2c(-c3ccc(Br)cc3)c[n+]3c2CCc2ccccc2-3)cc1`, the inhibition was 36.3% (active).

These data come from PubChem BioAssay.
